The structures appear in SMILES notation. About 8,600 (12%) of roughly 69,000 compounds showed an effect of 50% or more. The sample holds strong results, similar compounds and a random draw of the others, so the mix is not that of the screen.

The experiment has as its system Plasmodium berghei. The experiment in a line: Screen against P. berghei liver stage (PbLuc), transformed with Luciferase, at 10uM. Format: functional, HepG2. To be noted: tested at 10 uM.
Consider `Cc1ncc(C(=O)NCCNC(=O)c2ccccc2)s1`, for which the INHIBITION turned out to be 0.411%.

In the case of `CC(C)(C)CC(=O)NCCCn1cncn1`, the INHIBITION worked out at 40.6%.

Take `CC(C)C(C)NC(=O)Nc1ccc(F)c(C(N)=O)c1` (centres undefined): the INHIBITION was 1.75%.

Turning to `CC(C)NC(=O)CNC(=O)C12CCC(=O)N1c1cc(Cl)ccc1S2` (centres undefined), the INHIBITION is recorded as 73.6%.

For the compound `Cc1nc(CN(C)C2CCN(Cc3cccc(F)c3)C2)no1` (centres undefined), the INHIBITION is listed as 17.5%.

For `Cc1cc(C)nc(Nc2cccc(C3CCCN(CC4CC4)C3)n2)n1` (centres undefined), the INHIBITION is 47.2%.

On to `Brc1cnc(NCc2ccccc2N2CCOCC2)nc1`, for which the INHIBITION is -31.7%.

As to `CC(=O)N(Cc1noc(C)n1)C1CCN(CC2(O)CCCCC2)C1` (centres undefined), the INHIBITION is 33.7%.

With `O=C1CO[C@@H]2CN(C3CCOCC3)C[C@H]2N1Cc1ccncc1`, the INHIBITION is given as 73.6%.

Turning to `CC(C)OCc1ccccc1CNC(=O)C(C)S(=O)(=O)C(C)C` (centres undefined), the INHIBITION is recorded as 3.84%.

In the case of `CCc1ccc(CN2CCC(CNC(=O)c3ccc(C)nc3)C2)nc1` (centres undefined), the INHIBITION was -16.8%.

As to `Cc1ccc(-c2cc(C)nc(C3CCCN3S(C)(=O)=O)n2)cc1` (centres undefined), the INHIBITION worked out at -70.8%.

Turning to `Cc1nnc(NC(=O)N2CCCCC2CCO)s1` (centres undefined), the INHIBITION is listed as 44.3%.

With `O=C(Cn1ccnc1)N1C[C@@H]2CC[C@H](Oc3ccc(Cl)cc3)[C@@H]2C1`, the INHIBITION was 56%.

For `O=C(CCCNc1ncccn1)Nc1cc(C(F)(F)F)c[nH]c1=O`, the INHIBITION stood at 29.15%.

Consider `Cc1nc(COC(=O)c2cccnc2C)no1`, for which the INHIBITION worked out at 32%.

`O=C1NCCN1C1CCN(CCOc2ccccc2Cl)CC1`: the INHIBITION is 22.6%.

With `Cc1ccc(CN2CCn3c(COc4cccnc4)cnc3C2C)o1` (centres undefined), the INHIBITION is recorded as 25.8%.

Consider `O=S(=O)(C1CC1)N1CCO[C@H]2[C@@H](Oc3cccnc3)CC[C@@H]21`, for which the INHIBITION was 37.1%.

Consider `CCCn1ncc(C(=O)NC(C)c2c(C)nn(CC)c2C)c1C` (centres undefined), for which the INHIBITION came out at 9.05%.

As to `CCc1nc(CNc2ccc(F)cc2I)no1`, the INHIBITION stood at -58.5%.

Consider `FC(F)(F)c1[nH]nc2c1CN(Cc1ccccc1)CC2`, for which the INHIBITION worked out at 84.2%.

Consider `CCCC1(CO)CCCN(Cc2nccs2)C1` (centres undefined), for which the INHIBITION was 81.6%.

`Cc1ncsc1C(=O)NCCNc1ncccn1`: the INHIBITION worked out at 34.7%.

As to `Nc1ncc(-c2ccc(C(F)(F)F)cc2)c(C2CCCNC2)n1` (centres undefined), the INHIBITION is 70.1%.

For the compound `CN1CCCn2c(nc(CNC(=O)c3nccn3C)cc2=O)C1`, the INHIBITION is on record as 13.7%.

With `Cc1ccc(-c2cc(C(=O)NCCCc3csc(N)n3)[nH]n2)o1`, the INHIBITION is 64.6%.

For `Cn1ccc(CN2CCC(CO)CC2)cc1=O`, the INHIBITION came to -10.8%.

For `O=C(c1cncc(Br)c1)N1CCCc2c(F)cc(F)cc21`, the INHIBITION is on record as 0.705%.

`CCN(CC)C(=O)C1CCC(=O)N(CCc2cccc(F)c2)C1` (centres undefined): the INHIBITION was 12.3%.

For `CCn1c(=O)n(CC)c2cc(S(N)(=O)=O)ccc21`, the INHIBITION is listed as 29.1%.

In the case of `COC(=O)c1ccc(N2CCN(C(=O)c3ccncc3)C(C)C2)cc1` (centres undefined), the INHIBITION was 27.1%.

Turning to `Cc1cc(CN2CCCC2Cn2cccn2)no1` (centres undefined), the INHIBITION was determined as 9.2%.

As to `CC(=O)N1CCCC(c2ccccn2)C1` (centres undefined), the INHIBITION is reported as 15.9%.

On to `Cc1cnn(CC2CCN(CC(O)CN3CCC(C)CC3)CC2)c1` (centres undefined), for which the INHIBITION is 30.4%.

Regarding `Cc1ncsc1CCC(=O)N1CCCC1c1cccnc1` (centres undefined), the INHIBITION was determined as -2.79%.

As for `COc1ccnc(N2CCN(Cc3ncc(-c4ccccc4)o3)CC2)n1`, the INHIBITION is reported as 56%.

`Cc1nccc([C@@H]2C[C@@H]3CCN(S(=O)(=O)N(C)C)C[C@H]3O2)n1`: the INHIBITION is on record as 26.3%.

For `O=C(COCC1CC1)N1CCCC(n2cccn2)C1` (centres undefined), the INHIBITION was 8.48%.

For the compound `O=C(NCC1CCS(=O)(=O)C1)N1CCN(c2cnccn2)CC1` (centres undefined), the INHIBITION worked out at 50.3%.

Turning to `O=C(CN1CCC(C(=O)c2cc(F)ccc2F)CC1)NC1CCCC1`, the INHIBITION came out at 51.3%.

On to `c1ccc2oc(CCCN3CCCCC3Cn3cncn3)nc2c1` (centres undefined), for which the INHIBITION was -41.1%.

Turning to `Cc1ccc(C2CSCCN2CCS(C)(=O)=O)cc1` (centres undefined), the INHIBITION is given as 34%.

`NCc1cnc(Nc2ccccc2)nc1`: the INHIBITION was 23.1%.

`Cc1nc(C2(O)CCCNCC2)sc1CCOc1ccccc1F` (centres undefined): the INHIBITION is reported as 0.301%.

As for `CC(C)NC(=O)N1CCC2(CC(=O)N(c3ccccc3)C2)C1` (centres undefined), the INHIBITION is on record as 28.4%.

`CCc1nc2ccccc2c(=O)n1CC1(O)CCN(C(=O)C(C)C)CC1`: the INHIBITION was 35.2%.

For `Cc1nc2n(n1)CC(NCc1nc(-c3ccccn3)no1)CC2` (centres undefined), the INHIBITION came to 0%.

For `Cc1cccc(CN2Cc3[nH]nc(COCC4CC4)c3C2)n1`, the INHIBITION is given as 48.2%.

Consider `O=C(CCn1cccn1)N1CCC(c2nnc(-c3ccccn3)o2)CC1`, for which the INHIBITION is reported as 44.9%.

For `CNc1ccnc(NCCSc2nccn2C)n1`, the INHIBITION was 44.3%.

As for `Cn1nc2c(cc1=O)CN(CCN1CCCC1=O)CC2`, the INHIBITION is listed as -7.35%.

With `Cc1csc(N2CCCN(C(=O)CCNc3ncccn3)CC2)n1`, the INHIBITION is on record as 7.12%.

On to `NCC(CO)Cc1ccc(OC(F)(F)F)cc1` (centres undefined), for which the INHIBITION is recorded as 19%.

Values taken from ChEMBL document CHEMBL4513216, “Probing the Open Global Health Chemical Diversity Library for Multistage-Active Starting Points for Next-Generation Antimalarials” (ACS Infect Dis, 2020).
